Assay [1] is described as follows: Nuclear factor erythroid 2-related factor 2/antioxidant responsive element (Nrf2/ARE) small molecule agonists: qHTS cell viability counter screen in human keratinocytes (AID 1919968; active = well fitted curve in the direction sought with a large enough effect in the repeat runs; an effect the other way counts as inactive or inconclusive; also: nearly all actives have a fitted effect of over 55% in size). Summed up: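 Measured as CellTiter-Fluor fluorescence, this readout tracks cytotoxicity in the same wells as the ARE-luciferase screen. HaCaT reporter cells (1,500/well) received compounds after a 5 h pre-incubation and were exposed for 23 h.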
On the technique in general: In qHTS, concentration-response curves come from the screen itself.

Assay [2] can be described thus: Nuclear factor erythroid 2-related factor 2/antioxidant responsive element (Nrf2/ARE) small molecule agonists: luciferase reporter gene qHTS assay in human keratinocytes (AID 1919969). Also: nearly all actives have a fitted effect of over 35% in size. Also: potency is read from the fitted curve at half-maximal effect.
In assay [3] the target is Gonadotropin-releasing hormone receptor (Homo sapiens) (UniProt P30968). As to the kind of experiment: Human gonadotropin-releasing hormone receptor (GnRHR) small molecule agonists, calcium flux assay in GnRHR-HEK293 cells (AID 1920063). Also: nearly all actives have a fitted effect of over 35% in size. Summed up: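 Fluorescence kinetics (480 nm excitation, 540 nm emission; 3 min, 1 s steps) report calcium mobilisation in human GnRHR-HEK293 cells in agonist mode. Dye incubation: 1 h, 37 C.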
(In general: A change in cytosolic calcium serves as a functional read-out for many receptors and channels.)

In assay [4] the target is KiSS-1 receptor (Homo sapiens) (UniProt Q969F8). As to the kind of experiment: Human kisspeptin (KISS1R) small molecule agonists, calcium flux assay in KISS1R-HEK293 cells (AID 1920064; active = well fitted curve in the direction sought with a large enough effect in the repeat runs; an effect the other way counts as inactive or inconclusive). In a few lines:
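Measures KISS1R agonism through calcium-sensitive dye fluorescence in stably transfected HEK293 cells, read for 3 min after pin-tool compound delivery; 15-point titrations in triplicate.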

Assay [5] in a line: G protein-coupled receptor (GPCR) small molecule agonists, calcium flux assay: HEK293 wild type cell line counter screen (AID 1920065). In a few lines:
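Readout: fluorescence at 480 nm excitation/540 nm emission, sampled at 1 s intervals for 3 min. Cells had been cultured 18 h, then dye-loaded 1 h at 37 C before compound or ATP addition.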

A short description of assay [6]: p53 small molecule agonists, cell-based qHTS assay with human liver microsomes (AID 1963577). Summed up: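 p53RE-bla reporter cells were pre-incubated 5 h at 37 C, then treated with compounds plus human liver microsomes (0.5 mg/mL final) and NADPH (0.5 mg/mL final) for 16 h at 37 C. Beta-lactamase activity was read by LiveBLAzer fluorescence after 2 h at room temperature.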

Assay [7] is described as follows: p53 small molecule agonists, cell-based qHTS assay with rat liver microsomes (AID 1963578). In a few lines:
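p53RE-bla cells were exposed to compounds together with rat liver microsomes (0.5 mg/mL final) and NADPH (0.5 mg/mL final) for 16 h at 37 C, then read by LiveBLAzer beta-lactamase fluorescence after 2 h at room temperature.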

Assay [8] is described as follows: p53 small molecule agonists, cell-based qHTS assay with human liver microsomes: qHTS cell viability counter screen (AID 1963579). Also: nearly all actives have a fitted effect of over 45% in size. In a few lines:
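p53RE-bla cells (4,000/well) were pre-incubated 5 h at 37 C, then given compounds in DMSO plus human liver microsomes (0.5 mg/mL final) and NADPH (0.5 mg/mL final) for 16 h at 37 C. Viability was read by CellTiter-Glo luminescence.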

The nature of assay [9]: p53 small molecule agonists, cell-based qHTS assay with rat liver microsomes: qHTS cell viability counter screen (AID 1963580). Also: nearly all actives have a fitted effect of over 45% in size. Summed up: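 Viability is assessed in parallel with the p53 reporter read: HCT-116 p53RE-bla cells receive compounds plus rat microsomes and NADPH (0.5 mg/mL final apiece), incubate 16 h at 37 C, and then CellTiter-Glo luminescence is recorded.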

A short description of assay [10]: p53 small molecule agonists, cell-based qHTS assay (AID 1963582; active = well fitted activation curve with a large enough effect in the signal ratio in the repeat runs, not every such curve was filed as active; the % refers to the signal ratio). In a few lines:
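Compounds are pin-transferred in DMSO onto p53RE-bla cells and incubated 16 h at 37 C. The B/G FRET beta-lactamase substrate is then applied for 2 h at RT and fluorescence recorded.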

Assay [11] addresses 5-hydroxytryptamine receptor 2A (Homo sapiens) (UniProt P28223). As to the kind of experiment: 5-hydroxytryptamine receptor 2A (HTR2A) small molecule agonists, cell-based qHTS assay (AID 1963587). Also: nearly all actives have a fitted effect of over 30% in size. Summed up: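 CHO cells stably expressing human HTR2A, plated 18 h, loaded with calcium dye 1 h at 37 C. Agonist mode: compounds added and intracellular calcium fluorescence recorded kinetically for 2 min at 1 sec intervals.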

In assay [12] the target is Muscarinic acetylcholine receptor M1 (Homo sapiens) (UniProt P11229). As to the kind of experiment: Cholinergic receptor muscarinic 1 (CHRM1) small molecule antagonists, cell-based qHTS assay (AID 1963588). Also: nearly all actives have a fitted effect of over 40% in size. Summed up: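 CHRM1-CHO calcium-flux assay, antagonist mode. Cells were seeded 18 h, dye-loaded 1 h at 37 C and given compound for 5 min at RT, then acetylcholine was added at 50nM. FDSS fluorescence was read 3 min; 15 concentrations, three runs.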

The target is the same in assay [13]. Put plainly: Cholinergic receptor muscarinic 1 (CHRM1) small molecule agonists, cell-based qHTS assay (AID 1963589). Also: nearly all actives have a fitted effect of over 35% in size. Summed up:
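Each compound was tested at 15 concentrations across three independent runs on dye-loaded CHO cells stably expressing human CHRM1, reading intracellular calcium fluorescence kinetically at 1 sec intervals.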

The nature of assay [14]: cAMP Responsive Elements (CRE) small molecule agonists, cell-based qHTS assay (AID 1963590). Summed up:
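Cell line: CRE-bla HEK 293T; medium DMEM/10% dialyzed FBS/0.1 mM NEAA/1 mM pyruvate/25 mM HEPES; 3 h compound exposure; beta-lactamase FRET readout after 2 h substrate loading at RT.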

Assay [15] is described as follows: cAMP Responsive Elements (CRE) small molecule antagonists, cell-based qHTS assay (AID 1963591; active = well fitted inhibition curve with a large enough effect in the signal ratio in the repeat runs, not every such curve was filed as active; the % refers to the signal ratio). In a few lines:
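Inhibition of NKH477-driven (0.25 uM final) CRE-beta-lactamase signal in HEK293T cells, 3 h compound exposure at 37 °C, detected by FRET substrate fluorescence.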

For assay [16], the target named is D(2) dopamine receptor (Homo sapiens) (UniProt P14416). Put plainly: Dopamine D2 receptor (DRD2) small molecule antagonists, cell-based qHTS assay (AID 1963595; active = well fitted inhibition curve with a large enough effect in the signal ratio in the repeat runs, with a control signal flat; the % refers to the signal ratio). In a few lines:
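HEK293 cells stably expressing DRD2, preincubated with 0.1 mM Ro20-1724 and compounds 10 min, were stimulated with 200 nM NKH477 plus 12 nM quinpirole for 30 min at room temperature; cAMP measured by HTRF (665/620 nm).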

Assay [17] concerns the target 5-hydroxytryptamine receptor 2A (Homo sapiens) (UniProt P28223). Put plainly: 5-hydroxytryptamine receptor 2A (HTR2A) small molecule antagonists, cell-based qHTS assay (AID 1963586). Also: nearly all actives have a fitted effect of over 45% in size. In a few lines:
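Antagonist-mode intracellular calcium assay: DOI (4 nM) added after 5 min compound pre-incubation at room temperature to dye-loaded HTR2A-CHO cells. Fluorescence followed for 3 min, sampled every second.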

Assay [18] has as its target Beta-2 adrenergic receptor (Homo sapiens) (UniProt P07550). As to the kind of experiment: Adrenergic beta2 receptor (ADRB2) small molecule antagonists, cell-based qHTS assay (AID 1963592). Also: series mostly up to about 92 µM; nearly all actives have a fitted effect of over 50% in size. In a few lines:
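Cells (CHO, stable ADRB2 overexpression) incubated 18-20hr at 37C; compounds added from DMSO; agonist mix (1nM isoproterenol, 100uM IBMX, 25uM Ro-20-1724) added; 0.5hr RT; d2-cAMP and anti-cAMP-cryptate added; 1hr RT; 665/615 nm read.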

The target in assay [19] is D(2) dopamine receptor (Homo sapiens) (UniProt P14416). Put plainly: Dopamine D2 receptor (DRD2) small molecule agonists, cell-based qHTS assay (AID 1963594). Also: nearly all actives have a fitted effect of over 35% in size. In a few lines:
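HEK293 cells stably expressing human DRD2, pre-treated with PDE inhibitor Ro20-1724 (0.1 mM final) and compound 10 min at room temperature, then stimulated with NKH477 (200nM […]) for 30 min. cAMP read by HTRF (665/620 nm).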

In assay [20] the target is Beta-2 adrenergic receptor (Homo sapiens) (UniProt P07550). Put plainly: Adrenergic beta2 receptor (ADRB2) small molecule agonists, cell-based qHTS assay (AID 1963593).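 Also: CHO cells stably overexpressing human ADRB2.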 Summed up: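 CHO cells stably over-expressing ADRB2 were plated overnight at 37C, then dosed with compounds plus a stimulation mix containing 100uM IBMX and 25uM Ro-20-1724 for 0.5hr at room temperature. cAMP was measured by HTRF competition, 1hr.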

The structures appear in SMILES notation. A number with no mark means an inactive call. Results filed as inconclusive are left out. Active and inactive are the calls of the source. Unless noted, calls follow the shape of the full dose curve.

Muscarinic acetylcholine receptor M1 (Homo sapiens), sequence (P11229 whole entry, looked up): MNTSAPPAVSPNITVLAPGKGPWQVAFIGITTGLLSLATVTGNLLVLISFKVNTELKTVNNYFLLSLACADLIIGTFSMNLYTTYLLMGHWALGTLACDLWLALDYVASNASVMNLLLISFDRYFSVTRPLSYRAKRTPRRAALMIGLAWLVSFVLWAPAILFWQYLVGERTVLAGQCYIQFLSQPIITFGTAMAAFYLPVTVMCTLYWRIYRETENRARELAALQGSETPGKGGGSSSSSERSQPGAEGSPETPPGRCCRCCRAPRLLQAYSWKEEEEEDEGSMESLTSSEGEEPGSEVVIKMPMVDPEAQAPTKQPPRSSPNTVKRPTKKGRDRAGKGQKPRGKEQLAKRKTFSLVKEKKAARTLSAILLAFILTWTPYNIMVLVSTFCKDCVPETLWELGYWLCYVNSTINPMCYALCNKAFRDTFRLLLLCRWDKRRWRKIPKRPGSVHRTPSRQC
5-hydroxytryptamine receptor 2A (Homo sapiens), sequence (P28223 whole entry, looked up): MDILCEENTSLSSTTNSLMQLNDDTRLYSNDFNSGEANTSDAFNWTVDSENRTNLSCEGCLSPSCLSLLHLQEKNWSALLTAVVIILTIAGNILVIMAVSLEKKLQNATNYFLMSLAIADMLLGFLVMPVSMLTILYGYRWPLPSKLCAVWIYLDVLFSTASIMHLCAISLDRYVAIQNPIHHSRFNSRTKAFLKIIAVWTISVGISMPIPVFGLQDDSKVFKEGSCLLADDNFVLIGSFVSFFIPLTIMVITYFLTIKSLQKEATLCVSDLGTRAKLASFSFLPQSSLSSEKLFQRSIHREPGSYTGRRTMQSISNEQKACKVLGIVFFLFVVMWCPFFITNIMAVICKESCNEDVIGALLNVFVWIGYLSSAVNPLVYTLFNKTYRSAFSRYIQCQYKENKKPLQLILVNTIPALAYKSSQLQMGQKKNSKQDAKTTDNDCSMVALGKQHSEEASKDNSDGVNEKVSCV
D(2) dopamine receptor (Homo sapiens), sequence (P14416 whole entry, looked up): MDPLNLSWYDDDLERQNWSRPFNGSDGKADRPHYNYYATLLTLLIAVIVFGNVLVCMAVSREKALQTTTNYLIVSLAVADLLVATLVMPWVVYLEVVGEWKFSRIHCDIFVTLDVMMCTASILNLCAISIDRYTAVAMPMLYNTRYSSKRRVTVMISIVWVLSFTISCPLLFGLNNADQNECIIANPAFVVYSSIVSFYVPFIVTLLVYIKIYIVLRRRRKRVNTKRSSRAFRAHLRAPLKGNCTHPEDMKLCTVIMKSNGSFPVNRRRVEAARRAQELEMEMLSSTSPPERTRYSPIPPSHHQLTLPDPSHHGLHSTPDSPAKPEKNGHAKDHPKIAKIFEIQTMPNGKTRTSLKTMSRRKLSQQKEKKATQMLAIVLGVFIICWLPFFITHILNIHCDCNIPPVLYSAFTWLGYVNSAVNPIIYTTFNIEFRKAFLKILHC
Beta-2 adrenergic receptor (Homo sapiens), sequence (P07550 whole entry, looked up): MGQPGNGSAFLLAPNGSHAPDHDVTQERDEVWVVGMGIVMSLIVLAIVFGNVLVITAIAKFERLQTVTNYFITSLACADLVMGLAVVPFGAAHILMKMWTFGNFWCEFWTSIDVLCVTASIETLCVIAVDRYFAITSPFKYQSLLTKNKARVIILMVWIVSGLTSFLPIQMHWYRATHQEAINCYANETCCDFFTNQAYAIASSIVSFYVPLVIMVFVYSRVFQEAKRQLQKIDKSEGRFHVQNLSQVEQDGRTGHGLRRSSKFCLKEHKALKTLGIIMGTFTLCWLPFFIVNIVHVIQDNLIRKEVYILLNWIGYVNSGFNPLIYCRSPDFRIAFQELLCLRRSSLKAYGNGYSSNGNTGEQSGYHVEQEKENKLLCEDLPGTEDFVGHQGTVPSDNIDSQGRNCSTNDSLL
KiSS-1 receptor (Homo sapiens), sequence (Q969F8 whole entry, looked up): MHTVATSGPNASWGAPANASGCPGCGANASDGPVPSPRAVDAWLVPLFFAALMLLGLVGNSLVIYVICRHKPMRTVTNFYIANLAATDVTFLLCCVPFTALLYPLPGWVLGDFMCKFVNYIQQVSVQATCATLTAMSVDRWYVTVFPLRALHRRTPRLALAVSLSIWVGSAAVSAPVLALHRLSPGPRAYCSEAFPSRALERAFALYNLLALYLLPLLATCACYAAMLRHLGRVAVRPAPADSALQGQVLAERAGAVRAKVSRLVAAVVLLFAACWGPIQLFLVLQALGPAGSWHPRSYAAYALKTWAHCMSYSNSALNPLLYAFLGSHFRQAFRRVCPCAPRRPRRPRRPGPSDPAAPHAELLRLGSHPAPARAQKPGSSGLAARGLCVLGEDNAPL
Gonadotropin-releasing hormone receptor (Homo sapiens), sequence (P30968 whole entry, looked up): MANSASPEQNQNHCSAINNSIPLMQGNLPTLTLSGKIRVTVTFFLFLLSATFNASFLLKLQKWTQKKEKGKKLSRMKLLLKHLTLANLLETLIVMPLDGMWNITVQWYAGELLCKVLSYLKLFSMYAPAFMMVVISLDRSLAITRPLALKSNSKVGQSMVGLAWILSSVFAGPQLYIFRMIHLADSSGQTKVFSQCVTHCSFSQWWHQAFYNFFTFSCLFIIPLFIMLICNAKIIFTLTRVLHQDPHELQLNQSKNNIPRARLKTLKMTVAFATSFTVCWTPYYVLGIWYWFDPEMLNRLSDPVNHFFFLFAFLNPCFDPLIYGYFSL

For `CCCCCCCCCCc1ccccc1`, the Potency result in assay [1], in assay [2], in assay [3], in assay [6], in assay [7] and in assay [8] was “inactive” each time. The Potency entry in assay [9], in assay [10], in assay [11], in assay [12], in assay [13] and in assay [14] was “inactive” in each case. Further, the Potency entry in assay [15] and in assay [16] was “inactive” throughout. Moreover, the result in assay [4] and in assay [5] was inactive.
As for `Cc1scc2c1N(C(=O)CN1CCN(C)CC1)c1ccccc1NC2=O`, the Potency result in assay [1], in assay [2], in [3], in assay [6], in assay [7] and in [8] was “inactive” each time. Moreover, the Potency result in [9], in [10], in assay [17], in assay [11], in assay [13] and in [14] was “inactive” throughout. Besides, the Potency entry in assay [15], in [18], in assay [19] and in assay [16] was “inactive” in each case. In addition, the result in [4] and in [5] was inactive.
For `O=C1c2ccccc2C(=O)C1c1nc2ccccc2c(Br)c1O`, the Potency entry in assay [1], in assay [3], in assay [6], in assay [7], in assay [8] and in assay [9] was “inactive” in each case. Moreover, the Potency result in [10], in assay [17], in assay [11], in assay [12], in assay [13] and in assay [18] was “inactive” throughout. For the same compound, the Potency result in assay [20], in assay [19] and in [16] was “inactive” in each case. Besides, the Potency in [2] was 24.3 µM (active). Also, the outcome in assay [4] and in [5] was inactive.
With `CC(CCl)OC(C)CCl` (stereo not drawn), the Potency entry in [1], in assay [2], in [3], in [6], in [7] and in assay [8] was “inactive” in each case. Besides, the Potency entry in [9], in [10], in [11], in assay [12], in assay [13] and in [14] was “inactive” each time. Also, the Potency result in [18], in assay [19] and in assay [16] was “inactive” throughout. Further, the outcome in assay [4] and in assay [5] was inactive.
With `CC(=O)OC(C)=O`, the Potency result in assay [1], in assay [2], in assay [3], in [6], in [7] and in [8] was “inactive” in each case. Further, the Potency result in assay [9], in assay [10], in [11], in assay [13], in [14] and in assay [15] was “inactive” in each case. The Potency entry in assay [18], in assay [19] and in assay [16] was “inactive” each time. The outcome in assay [4] and in assay [5] was inactive.
For the compound `C=COCC1CCC(COC=C)CC1` (stereo not drawn), the Potency entry in assay [1], in assay [2], in [3], in assay [6], in [7] and in [8] was “inactive” each time. The Potency result in assay [9], in assay [10], in assay [17], in assay [11], in assay [13] and in assay [14] was “inactive” throughout. Further, the Potency result in assay [15], in assay [18], in assay [19] and in [16] was “inactive” each time. Besides, the outcome in assay [4] and in assay [5] was inactive.
`CC(C)=CCC/C(C)=C/CC/C(C)=C/CCC(=O)OC/C=C(\C)CCC=C(C)C`: the Potency entry in assay [1], in assay [2], in [3], in assay [6], in [7] and in [8] was “inactive” each time. Further, the Potency result in assay [9], in assay [10], in assay [17], in assay [11], in assay [12] and in [14] was “inactive” in each case. The Potency result in assay [15], in assay [18] and in [19] was “inactive” throughout. Besides, the result in [4] and in assay [5] was inactive.
Take `C=COCC1CCC(CO)CC1` (stereo not drawn): the Potency entry in [1], in assay [2], in assay [3], in assay [6], in assay [7] and in assay [8] was “inactive” each time. Moreover, the Potency entry in [9], in assay [10], in assay [17], in assay [11], in [12] and in assay [13] was “inactive” each time. In addition, the Potency result in assay [18], in assay [19] and in assay [16] was “inactive” each time. Further, the outcome in assay [4] and in assay [5] was inactive.

(Values after PubChem BioAssay (Tox21).)
